Measurements published in the supplement of paper PMC10849652.
Of roughly 8,800 targets only a part is listed; those with a hit were picked by preference. About 0.5% of all pairs of compound and target were hits.

Compound: Cc1ccc(NC(=O)c2ccc(CN3CC[C@H](N(C)C)C3)c(C(F)(F)F)c2)cc1Nc1nccc(-c2cncnc2)n1 [bafetinib]
Experiment: log2 fold change, soluble protein after heating vs DMSO (PISA); higher = thermal stabilisation; K562 lysate, 10 uM; active = over 0.2 and 3.5 SD of the protein, either way, in both replicates (recomputed)
Method in brief: (§1)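 Quantification was by TMTpro 16plex LC-MS/MS with equalised channel sums, applied to the supernatant after 21,000xg for 90 min. Samples were crude K562 extract at 1 mg/mL protein in PBS pH 7.4 with 1 mM MgCl2, treated with 10 μM compound for 30 min, heated for 3 min across 48°C-58°C, pooled and brought to 0.5% NP-40 at 4°C. Values are log-two fold changes in thermal stability relative to solvent controls, from duplicates.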

UniProt Q9UPN9, sequence (Q9UPN9 whole entry, looked up): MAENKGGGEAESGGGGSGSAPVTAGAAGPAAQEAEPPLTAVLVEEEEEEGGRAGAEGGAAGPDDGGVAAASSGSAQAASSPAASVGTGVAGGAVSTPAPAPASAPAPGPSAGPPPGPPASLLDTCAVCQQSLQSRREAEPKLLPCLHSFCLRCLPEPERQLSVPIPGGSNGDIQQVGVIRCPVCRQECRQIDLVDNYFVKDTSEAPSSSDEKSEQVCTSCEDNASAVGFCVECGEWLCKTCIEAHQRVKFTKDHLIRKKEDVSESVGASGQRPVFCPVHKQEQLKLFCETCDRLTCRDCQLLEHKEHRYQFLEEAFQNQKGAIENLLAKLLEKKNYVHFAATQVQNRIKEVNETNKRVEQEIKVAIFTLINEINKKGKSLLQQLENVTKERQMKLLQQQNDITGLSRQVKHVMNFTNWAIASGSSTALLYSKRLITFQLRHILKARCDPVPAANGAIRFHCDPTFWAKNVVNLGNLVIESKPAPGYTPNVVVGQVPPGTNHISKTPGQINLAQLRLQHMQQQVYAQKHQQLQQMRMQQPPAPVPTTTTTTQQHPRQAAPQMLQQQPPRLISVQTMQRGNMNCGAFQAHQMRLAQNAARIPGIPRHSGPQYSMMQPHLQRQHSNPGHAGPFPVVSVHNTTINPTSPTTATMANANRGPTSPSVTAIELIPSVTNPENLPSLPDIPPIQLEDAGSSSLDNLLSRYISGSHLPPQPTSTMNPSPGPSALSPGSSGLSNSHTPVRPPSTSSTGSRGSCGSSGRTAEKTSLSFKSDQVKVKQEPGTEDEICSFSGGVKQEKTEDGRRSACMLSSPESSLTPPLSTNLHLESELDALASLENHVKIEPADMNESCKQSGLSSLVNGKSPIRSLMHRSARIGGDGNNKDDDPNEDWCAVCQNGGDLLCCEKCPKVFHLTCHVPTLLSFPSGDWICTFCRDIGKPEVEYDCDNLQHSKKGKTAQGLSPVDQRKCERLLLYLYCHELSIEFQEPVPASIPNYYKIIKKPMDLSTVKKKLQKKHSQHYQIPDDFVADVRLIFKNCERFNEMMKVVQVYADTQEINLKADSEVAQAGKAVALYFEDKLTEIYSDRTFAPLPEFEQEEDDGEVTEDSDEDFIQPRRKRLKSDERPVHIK
UniProt O95071, sequence (O95071 whole entry, looked up): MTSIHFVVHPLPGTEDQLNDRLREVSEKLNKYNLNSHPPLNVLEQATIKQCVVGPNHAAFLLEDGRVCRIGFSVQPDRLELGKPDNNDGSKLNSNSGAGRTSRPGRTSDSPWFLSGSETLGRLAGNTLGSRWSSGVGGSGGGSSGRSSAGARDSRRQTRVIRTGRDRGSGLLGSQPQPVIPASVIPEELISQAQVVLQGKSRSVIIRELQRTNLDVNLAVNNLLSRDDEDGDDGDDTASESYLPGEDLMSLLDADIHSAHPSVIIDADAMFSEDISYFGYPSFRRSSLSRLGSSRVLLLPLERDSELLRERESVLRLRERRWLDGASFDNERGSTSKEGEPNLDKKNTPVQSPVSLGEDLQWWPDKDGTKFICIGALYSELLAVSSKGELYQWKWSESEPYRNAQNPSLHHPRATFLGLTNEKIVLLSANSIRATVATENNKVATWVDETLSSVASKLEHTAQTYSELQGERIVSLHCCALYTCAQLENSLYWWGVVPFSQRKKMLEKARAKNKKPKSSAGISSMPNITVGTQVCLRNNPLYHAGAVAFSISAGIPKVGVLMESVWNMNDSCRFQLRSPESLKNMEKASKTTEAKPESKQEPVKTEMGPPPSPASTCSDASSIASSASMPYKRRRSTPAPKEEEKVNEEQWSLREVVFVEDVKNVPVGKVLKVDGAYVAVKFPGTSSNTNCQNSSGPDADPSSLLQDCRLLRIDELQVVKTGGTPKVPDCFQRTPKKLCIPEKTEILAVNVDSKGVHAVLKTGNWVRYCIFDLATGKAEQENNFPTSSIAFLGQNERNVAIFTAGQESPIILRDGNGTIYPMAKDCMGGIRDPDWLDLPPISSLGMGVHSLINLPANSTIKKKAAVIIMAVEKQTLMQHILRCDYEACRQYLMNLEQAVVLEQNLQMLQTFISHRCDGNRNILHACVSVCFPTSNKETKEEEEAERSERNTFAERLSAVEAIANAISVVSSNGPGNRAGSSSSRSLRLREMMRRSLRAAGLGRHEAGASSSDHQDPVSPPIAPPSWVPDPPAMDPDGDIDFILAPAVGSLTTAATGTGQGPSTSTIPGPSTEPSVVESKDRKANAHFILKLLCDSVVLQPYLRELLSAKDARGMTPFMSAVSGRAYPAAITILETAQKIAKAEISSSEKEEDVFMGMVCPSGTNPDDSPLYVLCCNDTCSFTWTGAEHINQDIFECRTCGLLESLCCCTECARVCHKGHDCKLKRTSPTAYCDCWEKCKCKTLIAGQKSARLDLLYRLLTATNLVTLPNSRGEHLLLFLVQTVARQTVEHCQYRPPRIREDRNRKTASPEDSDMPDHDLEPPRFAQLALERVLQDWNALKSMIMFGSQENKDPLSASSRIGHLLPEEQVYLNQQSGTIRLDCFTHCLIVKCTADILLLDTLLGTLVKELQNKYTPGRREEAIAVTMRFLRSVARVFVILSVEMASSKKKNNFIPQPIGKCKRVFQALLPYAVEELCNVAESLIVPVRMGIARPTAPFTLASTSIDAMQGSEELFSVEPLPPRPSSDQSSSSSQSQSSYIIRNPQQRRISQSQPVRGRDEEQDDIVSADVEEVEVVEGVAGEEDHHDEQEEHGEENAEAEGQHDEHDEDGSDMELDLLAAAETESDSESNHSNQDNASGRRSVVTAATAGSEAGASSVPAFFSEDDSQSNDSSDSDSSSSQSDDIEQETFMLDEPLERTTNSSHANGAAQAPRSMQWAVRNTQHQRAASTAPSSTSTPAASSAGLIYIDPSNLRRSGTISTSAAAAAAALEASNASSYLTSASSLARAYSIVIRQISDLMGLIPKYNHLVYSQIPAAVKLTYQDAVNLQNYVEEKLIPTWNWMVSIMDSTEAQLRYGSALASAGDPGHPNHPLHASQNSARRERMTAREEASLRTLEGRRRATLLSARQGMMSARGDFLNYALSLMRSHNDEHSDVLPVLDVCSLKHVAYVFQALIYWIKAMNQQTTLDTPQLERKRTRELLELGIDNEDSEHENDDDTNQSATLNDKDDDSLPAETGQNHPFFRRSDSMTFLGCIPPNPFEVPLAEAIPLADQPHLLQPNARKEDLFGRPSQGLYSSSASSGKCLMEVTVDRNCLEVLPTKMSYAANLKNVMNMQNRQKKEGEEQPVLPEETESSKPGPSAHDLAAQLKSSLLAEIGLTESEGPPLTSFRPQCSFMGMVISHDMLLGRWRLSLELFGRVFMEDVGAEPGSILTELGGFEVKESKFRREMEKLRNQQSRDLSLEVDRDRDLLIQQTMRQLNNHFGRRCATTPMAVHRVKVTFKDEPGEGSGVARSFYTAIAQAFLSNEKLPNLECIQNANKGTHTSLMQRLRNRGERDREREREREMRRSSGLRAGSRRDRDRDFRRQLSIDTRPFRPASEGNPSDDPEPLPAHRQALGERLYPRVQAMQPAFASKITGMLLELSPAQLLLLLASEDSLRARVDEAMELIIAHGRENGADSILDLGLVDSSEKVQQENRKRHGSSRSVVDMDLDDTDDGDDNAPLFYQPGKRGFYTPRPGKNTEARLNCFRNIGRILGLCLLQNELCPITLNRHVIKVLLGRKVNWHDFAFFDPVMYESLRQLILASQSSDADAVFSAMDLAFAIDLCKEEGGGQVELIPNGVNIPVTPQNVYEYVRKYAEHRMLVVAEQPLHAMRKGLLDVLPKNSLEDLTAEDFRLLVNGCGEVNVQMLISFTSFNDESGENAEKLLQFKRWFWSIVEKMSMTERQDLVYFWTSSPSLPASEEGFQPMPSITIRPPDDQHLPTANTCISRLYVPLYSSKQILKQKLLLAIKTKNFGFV
UniProt Q96F44, sequence (Q96F44 whole entry, looked up): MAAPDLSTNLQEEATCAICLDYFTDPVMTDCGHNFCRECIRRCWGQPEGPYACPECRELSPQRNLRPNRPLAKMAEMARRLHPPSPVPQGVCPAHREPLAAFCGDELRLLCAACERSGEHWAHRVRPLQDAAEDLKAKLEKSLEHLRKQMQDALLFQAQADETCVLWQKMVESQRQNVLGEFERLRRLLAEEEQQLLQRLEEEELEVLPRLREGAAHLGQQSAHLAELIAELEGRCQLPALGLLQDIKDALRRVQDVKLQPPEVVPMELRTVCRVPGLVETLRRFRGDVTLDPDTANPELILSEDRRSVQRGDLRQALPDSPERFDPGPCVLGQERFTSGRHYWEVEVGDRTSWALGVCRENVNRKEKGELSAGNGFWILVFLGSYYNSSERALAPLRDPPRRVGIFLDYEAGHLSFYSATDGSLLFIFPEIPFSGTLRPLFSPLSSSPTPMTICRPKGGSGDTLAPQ
UniProt P36406, sequence (P36406 whole entry, looked up): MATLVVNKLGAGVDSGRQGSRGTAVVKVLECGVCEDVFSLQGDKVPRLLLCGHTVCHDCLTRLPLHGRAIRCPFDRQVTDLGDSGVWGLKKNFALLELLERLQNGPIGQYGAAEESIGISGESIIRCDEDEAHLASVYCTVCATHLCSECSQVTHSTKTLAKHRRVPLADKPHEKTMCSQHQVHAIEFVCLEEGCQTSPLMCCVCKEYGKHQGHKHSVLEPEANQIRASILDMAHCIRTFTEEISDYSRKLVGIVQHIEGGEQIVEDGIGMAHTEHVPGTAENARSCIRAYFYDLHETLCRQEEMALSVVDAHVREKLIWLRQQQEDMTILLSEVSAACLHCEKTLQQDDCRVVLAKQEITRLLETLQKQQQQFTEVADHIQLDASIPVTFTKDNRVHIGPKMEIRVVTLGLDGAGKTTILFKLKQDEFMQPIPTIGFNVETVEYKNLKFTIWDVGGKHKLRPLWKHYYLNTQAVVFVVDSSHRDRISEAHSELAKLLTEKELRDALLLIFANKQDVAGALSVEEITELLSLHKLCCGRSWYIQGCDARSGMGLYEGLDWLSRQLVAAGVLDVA

log2 fold change, inactive:
TBCE (UniProt Q15813) 0.033
TNPO3 (UniProt Q9Y5L0) -0.028
TRIM33 (UniProt H0Y612) -0.077
TPST2 (UniProt O60704) 0.022
UBR4 (UniProt Q5T4S7) -0.038
TTK (UniProt P33981) -0.068
TP53RK (UniProt Q96S44) -0.032
TUBGCP3 (UniProt Q96CW5) -0.057
UBR3 isoform 4 (UniProt Q6ZT12) -0.042
TRIM33 isoform 2 (UniProt Q9UPN9) -0.038
TOE1 (UniProt Q96GM8) 0.047
UBA1 (UniProt P22314) -0.017
TUBB1 (UniProt Q9H4B7) 0.036
TUBGCP2 isoform 4 (UniProt Q9BSJ2) 0.002
TPM4 isoform 2 (UniProt P67936) 0.075
TMOD1 (UniProt P28289) -0.004
TRAPPC10 (UniProt P48553) -0.007
TRMT12 (UniProt Q53H54) -0.021
TSPAN13 (UniProt O95857) 0.038
UBE2H (UniProt P62256) 0.009
TLE3 isoform 5 (UniProt Q04726) 0.084
TSFM (UniProt P43897) -0.026
TRMT2A (UniProt Q8IZ69) -0.016
TUBA1B (UniProt P68363) -0.025
TUT4 (UniProt Q5TAX3) -0.039
TBL2 (UniProt Q9Y4P3) -0.013
TK1 (UniProt P04183) 0.009
TTC5 (UniProt Q8N0Z6) -0.052
TRNAU1AP (UniProt Q9NX07) -0.001
UBR5 (UniProt O95071) -0.047
TRAF2 isoform 2 (UniProt Q12933) -0.011
UCHL5 isoform 3 (UniProt Q9Y5K5) -0.019
TRIM23 (UniProt P36406) -0.088
TRIM11 (UniProt Q96F44) 0.029

Compound: Cc1cccc(CC(=O)N2CCc3c2ccc(-c2cn(C)c4ncnc(N)c24)c3F)n1
Experiment: as above
Method in brief: as §1

log2 fold change, inactive:
TBCE (UniProt Q15813) 0.039
TNPO3 (UniProt Q9Y5L0) 0.026
TRIM33 (UniProt H0Y612) 0.039
TPST2 (UniProt O60704) 0.126
UBR4 (UniProt Q5T4S7) 0.037
TTK (UniProt P33981) 0.024
TP53RK (UniProt Q96S44) 0.035
TUBGCP3 (UniProt Q96CW5) 0.013
UBR3 isoform 4 (UniProt Q6ZT12) 0.05
TRIM33 isoform 2 (UniProt Q9UPN9) 0.056
TOE1 (UniProt Q96GM8) 0.059
UBA1 (UniProt P22314) 0.023
TUBB1 (UniProt Q9H4B7) -0.06
TUBGCP2 isoform 4 (UniProt Q9BSJ2) 0.009
TPM4 isoform 2 (UniProt P67936) -0.164
TMOD1 (UniProt P28289) -0.029
TRAPPC10 (UniProt P48553) 0.074
TRMT12 (UniProt Q53H54) 0.14
TSPAN13 (UniProt O95857) 0.055
UBE2H (UniProt P62256) -0.188
TLE3 isoform 5 (UniProt Q04726) 0.084
TSFM (UniProt P43897) -0.034
TRMT2A (UniProt Q8IZ69) 0.009
TUBA1B (UniProt P68363) 0.002
TUT4 (UniProt Q5TAX3) 0.15
TBL2 (UniProt Q9Y4P3) 0.055
TK1 (UniProt P04183) 0.021
TTC5 (UniProt Q8N0Z6) 0.04
TRNAU1AP (UniProt Q9NX07) 0.061
UBR5 (UniProt O95071) 0.046
TRAF2 isoform 2 (UniProt Q12933) 0.053
UCHL5 isoform 3 (UniProt Q9Y5K5) -0.02
TRIM23 (UniProt P36406) 0.297
TRIM11 (UniProt Q96F44) -0.003
